Laboratory results from PubChem BioAssay AID1159580 (chemical genetic matrix, 2015).
Values joined by “and” are separate entries in the source; they are usually repeats but may differ in a detail not shown here. Equal entries are not always repeated. The campaign covered roughly 5,500 compounds. About 2,000 (36%) were called active. Roughly 18% stayed inconclusive and do not appear here. This is one part of the list. Unmarked numbers belong to inactive results. No stated cut-off is given here; in the data, active means normalized growth mostly below about 0.91 (no sharp cut-off); inconclusive means no clear call, values can overlap the other calls; inactive means mostly above about 0.92.

Experiment: chemical genetic growth profiling, strain panel (AID 1159580);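 further: tested at 20 µM; growth read once vehicle control cultures reached saturation at 30 °C; 1 = growth at the plate median or of vehicle wells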
Conditions: growth OD
[1] = S. cerevisiae deletion strains, locus YAL013W, strain DEP1, stronger effect = lower value
[2] = S. cerevisiae deletion strains, locus YBR229C, strain ROT2, stronger effect = lower value
[3] = S. cerevisiae deletion strains, locus YDL101C, strain DUN1, stronger effect = lower value
[4] = S. cerevisiae deletion strains, locus YDR150W, strain NUM1, stronger effect = lower value
[5] = S. cerevisiae deletion strains, locus YEL061C, strain CIN8, stronger effect = lower value
[6] = S. cerevisiae deletion strains, locus YGR078C, strain PAC10, stronger effect = lower value
[7] = S. cerevisiae deletion strains, locus YHR030C, strain SLT2, stronger effect = lower value
[8] = S. cerevisiae deletion strains, locus YJR043C, strain POL32, stronger effect = lower value
[9] = S. cerevisiae deletion strains, locus YJR075W, strain HOC1, stronger effect = lower value
[10] = S. cerevisiae deletion strains, locus YLR039C, strain RIC1, stronger effect = lower value
[11] = S. cerevisiae deletion strains, locus YLR262C, strain YPT6, stronger effect = lower value
[12] = S. cerevisiae deletion strains, locus YMR263W, strain SAP30, stronger effect = lower value
[13] = S. cerevisiae deletion strains, locus YNL153C, strain GIM3, stronger effect = lower value
[14] = S. cerevisiae deletion strains, locus YNL322C, strain KRE1, stronger effect = lower value
[15] = S. cerevisiae deletion strains, locus YPL055C, strain LGE1, stronger effect = lower value
[16] = S. cerevisiae deletion strains, locus YPL241C, strain CIN2, stronger effect = lower value
[17] = S. cerevisiae strains, strain wild type, stronger effect = lower value

SMILES: O/N=C(/CNC(c1ccccc1)(c1ccccc1)c1ccccc1)c1ccccc1
- normalized growth [1]: 0.969
- normalized growth [2]: 0.977
- normalized growth [3]: 0.963
- normalized growth [4]: 0.9
- normalized growth [5]: 0.949
- normalized growth [6]: 0.987
- normalized growth [7]: 0.594 (active)
- normalized growth (S. cerevisiae deletion strains, locus YHR087W, strain rtc3, stronger effect = lower value): 1.01
- normalized growth (S. cerevisiae deletion strains, locus YJL187C, strain SWE1, stronger effect = lower value): 0.97
- normalized growth [8]: 0.988
- normalized growth [9]: 1.02
- normalized growth [10]: 1.01
- normalized growth (S. cerevisiae deletion strains, locus YLR058C, strain SHM2 (second series), stronger effect = lower value): 0.975
- normalized growth (S. cerevisiae deletion strains, locus YLR085C, strain ARP6, stronger effect = lower value): 0.819
- normalized growth [11]: 1.02
- normalized growth (S. cerevisiae deletion strains, locus YML094W, strain GIM5, stronger effect = lower value): 0.969
- normalized growth (S. cerevisiae deletion strains, locus YMR219W, strain ESC1, stronger effect = lower value): 0.968
- normalized growth [12]: 0.999
- normalized growth [13]: 1.03
- normalized growth (S. cerevisiae deletion strains, locus YNL298W, strain CLA4 (second series), stronger effect = lower value): 1
- normalized growth [14]: 0.985
- normalized growth (S. cerevisiae deletion strains, locus YNR030W, strain Alg12, stronger effect = lower value): 0.976
- normalized growth [15]: 0.998
- normalized growth [16]: 0.964
- normalized growth (S. cerevisiae deletion strains, locus YPR135W, strain CTF4, stronger effect = lower value): 0.758
- normalized growth [17]: 0.969

SMILES: NCCCCNCCCN
- normalized growth [1]: 1.01 and 0.954
- normalized growth (S. cerevisiae deletion strains, locus YAL040C, strain CLN3, stronger effect = lower value): 0.977
- normalized growth (S. cerevisiae deletion strains, locus YBR021W, strain FUR4, stronger effect = lower value): 1.11
- normalized growth [2]: 0.997
- normalized growth (S. cerevisiae deletion strains, locus YCL029C, strain bik1, stronger effect = lower value): 0.95
- normalized growth (S. cerevisiae deletion strains, locus YCL061C, strain MRC1 (second series), stronger effect = lower value): 0.982
- normalized growth (S. cerevisiae deletion strains, locus YDL035C, strain GPR1, stronger effect = lower value): 1.02
- normalized growth (S. cerevisiae deletion strains, locus YDL074C, strain BRE1, stronger effect = lower value): 0.98
- normalized growth [3]: 0.981
- normalized growth (S. cerevisiae deletion strains, locus YDL134C, strain PPH21, stronger effect = lower value): 1.01
- normalized growth (S. cerevisiae deletion strains, locus YDL185W, strain tfp1, stronger effect = lower value): 0.946
- normalized growth (S. cerevisiae deletion strains, locus YDL192W, strain arf1, stronger effect = lower value): 0.983
- normalized growth (S. cerevisiae deletion strains, locus YDR101C, strain arx1, stronger effect = lower value): 0.988
- normalized growth [4]: 0.978 and 1
- normalized growth (S. cerevisiae deletion strains, locus YDR162C, strain NBP2, stronger effect = lower value): 0.998
- normalized growth (S. cerevisiae deletion strains, locus YDR318W, strain mcm21, stronger effect = lower value): 0.987
- normalized growth (S. cerevisiae deletion strains, locus YDR363W, strain ESC2, stronger effect = lower value): 0.971
- normalized growth (S. cerevisiae deletion strains, locus YDR388W, stronger effect = lower value): 0.996
- normalized growth (S. cerevisiae deletion strains, locus YDR502C, strain sam2, stronger effect = lower value): 1.01
- normalized growth [5]: 0.995
- normalized growth (S. cerevisiae deletion strains, locus YER002W, strain NOP16, stronger effect = lower value): 0.991
- normalized growth (S. cerevisiae deletion strains, locus YER110C, stronger effect = lower value): 0.979
- normalized growth (S. cerevisiae deletion strains, locus YER155C, strain BEM2, stronger effect = lower value): 1.01
- normalized growth (S. cerevisiae deletion strains, locus YER167W, strain BCK2, stronger effect = lower value): 1
- normalized growth (S. cerevisiae deletion strains, locus YGL078C, strain dbp3, stronger effect = lower value): 0.981
- normalized growth (S. cerevisiae deletion strains, locus YGL086W, strain mad1, stronger effect = lower value): 0.996
- normalized growth (S. cerevisiae deletion strains, locus YGL248W, strain PDE1, stronger effect = lower value): 1
- normalized growth [6]: 0.972
- normalized growth (S. cerevisiae deletion strains, locus YGR135W, strain pre9, stronger effect = lower value): 0.999
- normalized growth (S. cerevisiae deletion strains, locus YGR229C, strain SMI1, stronger effect = lower value): 0.991
- normalized growth (S. cerevisiae deletion strains, locus YGR252W, strain gcn5, stronger effect = lower value): 1.13
- normalized growth [7]: 0.985 and 0.976
- normalized growth (S. cerevisiae deletion strains, locus YHR079C, strain IRE1 (second series), stronger effect = lower value): 0.981
- normalized growth (S. cerevisiae deletion strains, locus YHR079C, strain IRE1, stronger effect = lower value): 0.985
- normalized growth (S. cerevisiae deletion strains, locus YHR094C, strain hxt1, stronger effect = lower value): 0.972
- normalized growth (S. cerevisiae deletion strains, locus YHR129C, strain ARP1, stronger effect = lower value): 0.989
- normalized growth (S. cerevisiae deletion strains, locus YHR200W, strain rpn10, stronger effect = lower value): 0.992
- normalized growth (S. cerevisiae deletion strains, locus YIL066C, strain RNR3, stronger effect = lower value): 0.99
- normalized growth (S. cerevisiae deletion strains, locus YIL073C, strain SPO22, stronger effect = lower value): 0.722
- normalized growth (S. cerevisiae deletion strains, locus YIR030C, strain dcg1, stronger effect = lower value): 0.99
- normalized growth (S. cerevisiae deletion strains, locus YJL095W, strain BCK1, stronger effect = lower value): 0.977 and 1.02
- normalized growth (S. cerevisiae deletion strains, locus YJL134W, strain LCB3, stronger effect = lower value): 0.995
- normalized growth (S. cerevisiae deletion strains, locus YJL168C, strain set2, stronger effect = lower value): 0.991
- normalized growth (S. cerevisiae deletion strains, locus YJL187C, strain SWE1 (second series), stronger effect = lower value): 0.964
- normalized growth [8]: 1
- normalized growth (S. cerevisiae deletion strains, locus YJR066W, strain TOR1, stronger effect = lower value): 0.931
- normalized growth [9]: 0.995 and 1
- normalized growth (S. cerevisiae deletion strains, locus YKL009W, strain mrt4, stronger effect = lower value): 0.991
- normalized growth (S. cerevisiae deletion strains, locus YKL068W, stronger effect = lower value): 0.977
- normalized growth (S. cerevisiae deletion strains, locus YKL085W, strain MDH1 (second series), stronger effect = lower value): 0.985
- normalized growth (S. cerevisiae deletion strains, locus YKL085W, strain MDH1, stronger effect = lower value): 0.985
- normalized growth (S. cerevisiae deletion strains, locus YKL190W, strain CNB1, stronger effect = lower value): 0.988
- normalized growth (S. cerevisiae deletion strains, locus YKR001C, strain vps1, stronger effect = lower value): 0.971
- normalized growth [10]: 0.973
- normalized growth (S. cerevisiae deletion strains, locus YLR058C, strain SHM2, stronger effect = lower value): 0.985
- normalized growth (S. cerevisiae deletion strains, locus YLR102C, strain apc9, stronger effect = lower value): 0.991
- normalized growth (S. cerevisiae deletion strains, locus YLR113W, strain HOG1, stronger effect = lower value): 1.05
- normalized growth [11]: 0.96
- normalized growth (S. cerevisiae deletion strains, locus YLR268W, strain sec22, stronger effect = lower value): 0.928
- normalized growth (S. cerevisiae deletion strains, locus YLR330W, strain CHS5, stronger effect = lower value): 0.991
- normalized growth (S. cerevisiae deletion strains, locus YLR342W, strain FKS1 (second series), stronger effect = lower value): 1.04
- normalized growth (S. cerevisiae deletion strains, locus YLR371W, strain rom2, stronger effect = lower value): 0.979
- normalized growth (S. cerevisiae deletion strains, locus YLR418C, strain cdc73, stronger effect = lower value): 1.01
- normalized growth (S. cerevisiae deletion strains, locus YML016C, strain PPZ1, stronger effect = lower value): 0.988
- normalized growth (S. cerevisiae deletion strains, locus YML124C, strain tub3, stronger effect = lower value): 0.986
- normalized growth (S. cerevisiae deletion strains, locus YMR078C, strain ctf18, stronger effect = lower value): 0.999
- normalized growth (S. cerevisiae deletion strains, locus YMR223W, strain ubp8, stronger effect = lower value): 1.03
- normalized growth [12]: 0.978 and 0.977
- normalized growth (S. cerevisiae deletion strains, locus YMR307W, strain GAS1, stronger effect = lower value): 1.12 and 0.988
- normalized growth (S. cerevisiae deletion strains, locus YNL067W, strain RPL9B, stronger effect = lower value): 0.972
- normalized growth (S. cerevisiae deletion strains, locus YNL128W, strain TEP1, stronger effect = lower value): 1.01
- normalized growth [13]: 0.971 and 1.03
- normalized growth (S. cerevisiae deletion strains, locus YNL175C, strain NOP13, stronger effect = lower value): 1
- normalized growth (S. cerevisiae deletion strains, locus YNL183C, strain NPR1, stronger effect = lower value): 0.959
- normalized growth (S. cerevisiae deletion strains, locus YNL197C, strain WHI3, stronger effect = lower value): 0.988
- normalized growth (S. cerevisiae deletion strains, locus YNL224C, strain SQS1, stronger effect = lower value): 0.98
- normalized growth (S. cerevisiae deletion strains, locus YNL233W, strain BNI4, stronger effect = lower value): 0.98
- normalized growth (S. cerevisiae deletion strains, locus YNL250W, strain rad50, stronger effect = lower value): 0.962
- normalized growth (S. cerevisiae deletion strains, locus YNL271C, strain bni1, stronger effect = lower value): 0.977
- normalized growth (S. cerevisiae deletion strains, locus YNL298W, strain CLA4, stronger effect = lower value): 0.981
- normalized growth (S. cerevisiae deletion strains, locus YNL307C, strain MCK1, stronger effect = lower value): 0.975
- normalized growth [14]: 0.988 and 0.982
- normalized growth (S. cerevisiae deletion strains, locus YNR052C, strain pop2, stronger effect = lower value): 0.995
- normalized growth (S. cerevisiae deletion strains, locus YOL006C, strain TOP1, stronger effect = lower value): 0.776
- normalized growth (S. cerevisiae deletion strains, locus YOL012C, strain htz1): 0.74
- normalized growth (S. cerevisiae deletion strains, locus YOL147C, strain pex11, stronger effect = lower value): 0.982
- normalized growth (S. cerevisiae deletion strains, locus YOR061W, strain CKA2, stronger effect = lower value): 0.996
- normalized growth (S. cerevisiae deletion strains, locus YOR069W, strain VPS5, stronger effect = lower value): 0.996
- normalized growth (S. cerevisiae deletion strains, locus YOR083W, strain WHI5 (second series), stronger effect = lower value): 0.915
- normalized growth (S. cerevisiae deletion strains, locus YOR136W, strain idh2, stronger effect = lower value): 0.996
- normalized growth (S. cerevisiae deletion strains, locus YOR144C, strain elg1, stronger effect = lower value): 0.996
- normalized growth (S. cerevisiae deletion strains, locus YOR184W, strain ser1, stronger effect = lower value): 0.953
- normalized growth (S. cerevisiae deletion strains, locus YOR231W, strain MKK1, stronger effect = lower value): 0.989
- normalized growth (S. cerevisiae deletion strains, locus YOR316C, strain cot1, stronger effect = lower value): 0.979
- normalized growth [15]: 1.03
- normalized growth [16]: 0.997
- normalized growth (S. cerevisiae deletion strains, locus YPL256C, strain CLN2, stronger effect = lower value): 0.974
- normalized growth (S. cerevisiae deletion strains, locus YPR119W, strain clb2, stronger effect = lower value): 0.979
- normalized growth (S. cerevisiae deletion strains, locus YPR141C, strain kar3, stronger effect = lower value): 0.991
- normalized growth (S. cerevisiae deletion strains, locus YPR163C, strain tif3, stronger effect = lower value): 0.984
- normalized growth (S. cerevisiae deletion strains, locus YPR167C, strain met16, stronger effect = lower value): 0.982
- normalized growth (S. cerevisiae deletion strains, strain wtn01, stronger effect = lower value): 0.993
- normalized growth [17]: 1.01
